IMPase Li inh – qHTS Assay for Identifying the Cell-Membrane Permeable IMPase Inhibitors: Potentiation with Lithium; CHO-M1 cells, IP1 TR-FRET (IP-One), carbachol + lithium; Potency, µM (series often up to 59.4 µM), usual class: inhibitors; hit rate 0.35% among 210,000;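 also: IP1 builds up when IMPase is blocked and the TR-FRET signal falls; nearly all actives have a fitted effect of over 50% in size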
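Steps: plate 2000 CHO-M1 cells per well and culture 16–30 h; add compound and lithium; incubate 30 min, 37C; add d2-IP1 tracer and Eu cryptate anti-IP1 antibody in lysis buffer; read after 10 min at room temperature.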
PNC inhibitor – High Content Assay for Compounds that inhibit the Assembly of the Perinucleolar Compartment; hit rate 3.1% among 140,000; PC3M PTB-GFP, PNC prevalence imaging, 16 h; active compounds read low; activity change (PNC), negative = inhibition, % at 10 µM;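 active = readout at or below -70, meaning at least 70% loss of cells showing the perinucleolar compartment, a nuclear body marking cancer cells; inconclusive = readout between -30 and a set limit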
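Compounds are pinned in duplicate onto adhered PC3M cells stably expressing GFP-tagged PTB and incubated 16 h at 37 C. Cells are then fixed, nuclei stained with Hoechst, and PNC-positive cells counted.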
HPGD block – qHTS Assay for Inhibitors of HPGD (15-Hydroxyprostaglandin Dehydrogenase); Potency, µM, usual class: inhibitors; 15-hydroxyprostaglandin dehydrogenase [NAD(+)] (Homo sapiens), P15428; purified HPGD, NADH fluorescence kinetic, PGE2 substrate; hit rate 4.3% among 150,000; active = well fitted inhibition curve with a large enough effect, not every such curve was filed as active; inconclusive = small, poorly fitted or top-dose-only effect, or another doubt; inactive = no such curve, though single readings can be large or run the other way
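20 nM HPGD preincubated 15 min at room temperature with compound in 50 mM Tris-HCl pH 8, 0.01% Tween 20. Started with 1 mM NAD+ and 30 uM prostaglandin E2; NADH fluorescence (360/450 nm) read 5 times over 30-s intervals, last minus first.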
IMPase cell inh – qHTS Assay for Identifying the Cell-Membrane Permeable IMPase Inhibitors; 120,000 tested, under 10 active; CHO-M1 cells, IP1 accumulation, HTRF TR-FRET ratio; AID 901, 2007; inhibition (IP1 accumulation), % at 46.1 µM; Inositol monophosphatase 1 (Rattus norvegicus), P97697; active = well fitted curve in the direction sought with a large enough effect in the signal ratio, not every such curve was filed as active; inconclusive = small, poorly fitted or top-dose-only effect, or a change in a side signal; inactive = no such curve, though single readings can be large or run the other way; the % refers to the signal ratio;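 also: cells stimulated with carbachol in lithium chloride buffer; higher means more IMPase inhibition seen as more IP1 and lower FRET ratio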
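Measured: the HTRF emission ratio (665/620 nm) plus the 620 nm donor channel, each fitted to the Hill equation to give AC50. Cells were CHO-M1 given compounds up to 46 uM and a 30 min carbachol stimulation at 37C.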
ALDH1A1 block – qHTS Assay for Inhibitors of Aldehyde Dehydrogenase 1 (ALDH1A1); hit rate 7.3% among 220,000; Aldehyde dehydrogenase 1A1 (Homo sapiens), P00352; Purified ALDH1A1, NADH fluorescence, propionaldehyde substrate; AID 1030, 2008; Potency, µM (doses to about 75.3 µM), actives largely listed as inhibitors; active = well fitted inhibition curve with a large enough effect, not every such curve was filed as active; inconclusive = small, poorly fitted or top-dose-only effect, or another doubt; inactive = no such curve, though single readings can be large or run the other way
ALOX12 inhib – qHTS Assay for Inhibitors of 12-hLO (12-human lipoxygenase) | AID 1452, 2008 | purified 12-hLO, xylenol orange hydroperoxide absorbance | hit rate 0.12% among 150,000 | Potency, µM (titrated, usually from 57.1 µM), usual class: inhibitors | Polyunsaturated fatty acid lipoxygenase ALOX12 (Homo sapiens), P18054; also: nearly all actives have a fitted effect of over 55% in size
Target sequence (P18054 whole entry, looked up): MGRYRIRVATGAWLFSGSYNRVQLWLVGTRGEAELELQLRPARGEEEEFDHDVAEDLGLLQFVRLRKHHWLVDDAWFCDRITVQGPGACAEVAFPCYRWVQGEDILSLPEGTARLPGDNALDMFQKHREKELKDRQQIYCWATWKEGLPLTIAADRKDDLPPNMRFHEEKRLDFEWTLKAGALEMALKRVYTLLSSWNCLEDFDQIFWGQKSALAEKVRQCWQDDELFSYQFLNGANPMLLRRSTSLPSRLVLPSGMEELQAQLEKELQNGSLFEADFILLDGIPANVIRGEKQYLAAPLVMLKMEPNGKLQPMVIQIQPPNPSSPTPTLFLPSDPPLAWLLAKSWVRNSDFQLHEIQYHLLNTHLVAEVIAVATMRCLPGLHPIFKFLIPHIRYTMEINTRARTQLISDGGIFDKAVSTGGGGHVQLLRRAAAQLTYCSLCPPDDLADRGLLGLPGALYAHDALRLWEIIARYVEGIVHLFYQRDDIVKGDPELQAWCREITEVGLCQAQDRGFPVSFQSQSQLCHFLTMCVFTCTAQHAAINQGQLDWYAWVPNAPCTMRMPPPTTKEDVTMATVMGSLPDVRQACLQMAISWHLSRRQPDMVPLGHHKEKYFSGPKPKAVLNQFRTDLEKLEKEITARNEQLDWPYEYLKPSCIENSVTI
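150 nM 12hLO, 25 mM Hepes pH 7.0 + 0.01% Triton X-100; cpd preinc 15 min RT; 40 uM arachidonic acid, 30 min RT; Fe-XO 30 min; A573/A405 ratio as read-out.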
Hits are given with their value; 0 = inactive; ? = inconclusive; - = no result shown; ! = not active in a repeat; [ ] = remark or other dose. Shown are actives, neighbours in structure and some others; about 11% of the full set was active somewhere. Unless noted, calls follow the shape of the dose curve; as a rule, active = well fitted curve in the direction sought with a large enough effect; inconclusive = small, poorly fitted or top-dose-only effect, or another doubt; inactive = no such curve, though single readings can be large; an effect the other way counts as inactive or inconclusive.

SMILES	IMPase Li inh	PNC inhibitor	HPGD block	IMPase cell inh	ALDH1A1 block	ALOX12 inhib
Cc1cc(C)nc(N(C#N)Cc2ccccc2Cl)n1	0	0	0	0	14µM	0
COc1ccc(S(=O)(=O)Nc2ccc(S(=O)(=O)N3CCOCC3)cc2)cc1	0	0	0	0	4.5µM	0
CCN(CC)c1ccc(/C=C2\C(=O)c3ccc(C(=O)O)cc3C2=O)cc1	0	?	2.8µM	-	3.2µM	0
COC(=O)CCC(=O)COc1ccccc1C#N	0	0	14µM	0	?	0
Cc1ccc(C(=O)NC(=S)Nn2cnnc2)cc1	0	0	?	0	20µM	0
COc1ccc(NC(=O)N2CC[C@@]3(CCCN(C(=O)c4cccn4C)C3)C2)cc1	0	-	0	-	?	0
Cc1noc(C)c1S(=O)(=O)N1CCC(C(=O)c2ccccc2)CC1	-	-	-	-	0	-
CSc1ccccc1NC(=O)CSc1nnnn1-c1ccccc1SC	0	?	0	?	11.2µM	0
O=c1c2ccccc2nc(-c2ccccc2)n1Cc1ccccc1	0	?	0	-	16µM	0
O=C1Nc2ccc([N+](=O)[O-])cc2C1(O)N1CCCCC1 (centres undefined)	0	0	0	0	0	0
COc1ccc(NS(=O)(=O)c2ccc(NC(=S)NC(=O)c3cccnc3)cc2)nn1	0	-	-	-	15µM	-
COC(=O)CSc1cnc2ccccc2n1	0	0	0	0	0	0
c1ccc(C(c2nnnn2Cc2ccco2)N2CCN(c3nc4ccccc4s3)CC2)cc1 (centres undefined)	0	0	0	0	0	0
O=C(COC(=O)c1ccc2ncsc2c1)Nc1ncc(Cl)cc1Cl	0	-95	0	-	0	0
CCOC(=O)c1ccc(NC(=O)c2cn(-c3ccccc3)nc2-c2ccc(OC)c(OC)c2)cc1	-	-	-	0	-	-
O=C(O)c1ccccc1/C=N\N=C1c2ccccc2-c2ccccc21	0	-	0	-	0[13.5 µM]	0[11.4 µM]
CC(=O)[C@]1(O)CCC2C3CC(C)C4=CC(=O)C=CC4(C)[C@@]3(F)C(O)C[C@]21C (some centres undefined)	0	-	0	-	0	0
O=C(NCC1CCCO1)c1csc2c1CCCCC2 (centres undefined)	0	0	25µM	0	0	0
O=c1c(-c2ccc(F)cc2)nc2cnc(N3CCOCC3)nc2n1CCc1ccccc1	0	-	-	-	?	-
COc1cc(C)c(C(C)C)cc1S(=O)(=O)N1CCN(C)CC1	0	0	0	0	14.1µM	0
O=S(=O)(CCc1ccccc1)c1nnnn1-c1ccccc1	0	-	0	-	0	-
CCCOC(=S)Nc1ccccc1	0	0	22µM	0	0	0
CC(=O)N/C(=C/c1ccc(OS(=O)(=O)c2ccc(C)cc2)cc1)C(=O)NCCCO	-	-	-	-	2.2µM	-
O=C(C(Cc1ccccc1)N1C(=O)c2ccccc2C1=O)N1CCc2ccccc21 (centres undefined)	0	-100.0	0	0	0	0
C1=C(c2ccccc2)CCN(c2nc3ccccc3n3cnnc23)C1	0	0	14µM	0	28µM	0
SMILES	IMPase Li inh	PNC inhibitor	HPGD block	IMPase cell inh	ALDH1A1 block	ALOX12 inhib
CCC(/C=C1\Sc2ccc(OC)cc2N1CCO)=C\c1sc2ccc(OC)cc2[n+]1CCO	0	0	0	-	?	0
O=C(Nc1ccc(N2CCCC2)c(Cl)c1)c1ccco1	0	0	0	0	?	0
Cc1ccc(-c2nnc3n2N=C(c2ccccc2Br)CS3)cc1	0	0	22.4µM	0	0	0
COc1ccc(CCNC(=O)NC2CCCCC2)cc1OC	0	-80.9	0	0	0	0
O=[N+]([O-])c1ccc(S(=O)(=O)CC(CN2CCCCC2)N2CCCCC2)cc1 (centres undefined)	0	-	-	-	7.1µM	-
CC(C)(C)OC(=O)[C@H](C1N[C@@H](C(=O)O)C(C)(C)S1)N1C(=O)c2ccccc2C1=O (some centres undefined)	0	-	0	-	0[13.5 µM]	-
O=C(Nc1ccccc1-c1ccccc1)C1CCC1	0	-	-	-	3.16µM	-
N=c1n(CC(=O)c2ccc([N+](=O)[O-])cc2)c2ccccc2n1Cc1ccccc1	0	0	0	0	0	0
O=C(C1CCN(S(=O)(=O)c2cccnc2)CC1)N1CCCCC1	0	0	20µM	0	0	0
O=C(COC(=O)COc1ccccc1[N+](=O)[O-])Nc1ccccc1Br	0	0	0	-	17.8µM	0
O=[N+]([O-])c1cccc(C(=S)N2CCCC2)c1	0	-	-	-	0	-
CS(=O)(=O)Nc1cccc(-c2cncnc2NCc2ccccc2)c1	0	-	-	-	0	-
COCCNC(=O)CCCCCn1c(=S)[nH]c2ccccc2c1=O	0	0	12.6µM	0	0	0
COc1ccc(NC(=O)/C(Cl)=C(/Cl)S(=O)(=O)Cc2ccc(C)cc2)cn1	0	0	0	0	2.5µM	0
CCOC(=O)c1c(C)oc(NC(=O)CCl)c1C(=O)OCC	0	-	-	-	3.5µM	-
CC(C)(C)NC[C@H](O)COc1cccc2c1C[C@@H](O)[C@@H](O)C2	0	-	0	0	0	0
CN(Cc1ccccc1)Cc1nc2c(c(=O)n(C)c(=O)n2C)n1Cc1ccc(Cl)cc1	0	0	0	0	?	0
CCCCc1nc2c(c3c1C[C@H](C)OC3)CN(C(=O)N[C@H](C(=O)OC)C(C)C)CC2	0	-	0	-	0[13.5 µM]	0[11.4 µM]
CCOc1ccc(NC(=S)NC(=O)/C=C/c2ccc(C)cc2)c([N+](=O)[O-])c1	0	0	?	0	?	0
CCOc1cc(CO)cc(Br)c1OCC(N)=O	0	-	-	-	0	-
O=C(O)COc1ccc(/C=N/n2cnc3scc(-c4cccs4)c3c2=O)cc1	0	0	0	-	7.08µM	0
O=C(NNc1cc(Cl)ccc1Cl)c1cccs1	-	-	-	-	1.9µM	-
CN(C)c1ccc(C(=O)Nc2ccc(S(=O)(=O)NC3=NCCCCC3)cc2)cc1	-	?	-	0	?	0
COc1ccc(CCNC(=S)NC2CCN(Cc3ccccc3)CC2)cc1	0	-	-	-	?	-
CC1=C(/C=C/C(C)=C/C=C/C(C)=C/C(=O)Nc2ccc(O)cc2)C(C)(C)CCC1	0	-	0	0	20µM!	0
O=C(CSC(=S)N1CCOCC1)Nc1nc(=O)c2ccccc2s1	0	0	0	-	6.31µM	0
Cc1cccc(C)c1Nc1nnc(SCc2cc([N+](=O)[O-])cc3c2OCOC3)s1	0	0	11µM	0	22µM	0
CO[C@@H]1/C=C\O[C@@]2(C)Oc3c(C)c(O)c4c(c3C2=O)C(=N[C@H]2CC[C@H](O)O[C@@H]2C)C=C(NC(=O)/C(C)=C\C(=O)[C@@H]2C[C@@H]2[C@@H](O)[C@H](C)[C@@H](O)[C@H](C)[C@H](OC(C)=O)[C@@H]1C)C4=O	0	-	0	-	0[13.5 µM]	0[11.4 µM]
CN1C(=O)/C(=C/c2ccccc2OCc2ccccc2)NC1=S	0	?	11.2µM	-	?	0

Screening results deposited in PubChem by National Center for Advancing Translational Sciences (NCATS).
